Compound activity deposited in PubChem BioAssay by National Center for Advancing Translational Sciences (NCATS).
In the library only some 15% were active in any assay of this set; here they are far more common.
Pf growth 48h = inhibits P. falciparum growth in the first generation, 48 h; AID 504832; Potency, µM (highest dose often 28.7 µM), for the others: top-dose activity change, negative = inhibition, usual class: inhibitors; 310,000 tested, 5.9% active; P. falciparum luciferase growth in erythrocytes, 48 h; note: potency is the fitted concentration of half-maximal effect; % is set by controls: 0 for no effect and ±100 for the full control effect
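Luciferase-expressing P. falciparum in infected erythrocytes (2% hematocrit, 0.1% parasitemia final) in RPMI 1640/0.5% Albumax were exposed to compound for 48 hours at 37 C, 5% CO2; growth read as luminescence.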
Sm TGR inh = blocks Schistosoma mansoni thioredoxin glutathione reductase; Q962Y6; purified TGR, DTNB reduction, TNB absorbance 405 nm; Potency, µM (top dose mostly 114 µM), for the others: top-dose activity change, negative = inhibition, usual class: inhibitors; 360,000 tested, 3% active; AID 485364; note: potency is the fitted concentration of half-maximal effect; % is set by controls: 0 for no effect and ±100 for the full control effect; nearly all actives have a fitted effect of over 60% in size
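First, TGR (20 nM dispensed) and NADPH were mixed with compound. Second, a 15 min room-temperature incubation followed. Third, further NADPH and then DTNB were added to start the reaction. Finally, TNB absorbance was monitored kinetically.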
Pf growth 96h = P. falciparum growth inhibition at 96 hours | 320,000 tested, 6.9% active | Potency, µM (highest dose often 28.7 µM), inactives show at the top dose activity change, negative = inhibition, most hits filed as inhibitors | AID 504834 | P. falciparum luciferase reporter growth, 96 h; note: potency is the fitted concentration of half-maximal effect; % is set by controls: 0 for no effect and ±100 for the full control effect
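P. falciparum expressing integrated firefly luciferase, in erythrocytes at 2% hematocrit, 0.05% parasitemia, incubated with compounds 96 h at 37 C, 5% CO2. Growth inhibition read as loss of luminescence; two-generation exposure targets delayed-death apicoplast inhibitors.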
HCMV inh = blocks human cytomegalovirus replication | HFF cells, HCMV-luciferase reporter, 72 h; active compounds read low | activity change, negative = inhibition, % at 57.5 µM | 410,000 tested, 4.5% active; in the data active = activity change below about -60%; inconclusive = no clear call, values can overlap the other calls; inactive = above about -39%; note: % is set by controls: 0 for no effect and ±100 for the full control effect
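Human foreskin fibroblasts infected with luciferase-reporter HCMV at MOI 1 PFU/cell, compounds at two doses. Luciferase measured 72 h post infection; normalized to buffer-only basal and Salinomycin (10uM) controls.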
SARS PLpro yeast = blocks SARS-CoV papain-like protease in a yeast assay; S. cerevisiae expressing SARS-CoV PLpro, growth rescue; Potency, µM (doses to about 32.9 µM), for inactives: at the top dose activity, positive = growth rescue, actives largely listed as activators; 330,000 tested, 0.19% active; AID 485353; calls by dose curve; note: potency is the fitted concentration of half-maximal effect; 0% is about no effect; nearly all actives have a fitted effect of over 55% in size
HCV inhibitor = blocks hepatitis C virus; AID 651820; 340,000 tested, 3.4% active; Potency, µM (titrated, usually from 41.8 µM), inactives show top-dose activity change, negative = inhibition, most hits filed as inhibitors; Huh7.5.1 HCVcc-Cre infection, luciferase reporter, 44 h; note: potency is the fitted concentration of half-maximal effect; % is set by controls: 0 for no effect and ±100 for the full control effect
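HCVcc-Cre virus at an moi near 0.5 was added right after compound to cells cultured 4 h from seeding (1,000 cells/well). Luciferase activity was determined 44 h later, 15 min after substrate addition at RT.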
Starred values were filed as active, the others as inactive; ? = inconclusive; nt = no result given; [ ] = dose if it differs, or a comment. Unless noted, calls come from the whole dose curve; as a rule, active = well fitted curve in the direction sought with a large enough effect; inconclusive = small, poorly fitted or top-dose-only effect, or another doubt; inactive = no such curve, though single readings can be large; an effect the other way counts as inactive or inconclusive.

SMILES	Pf growth 48h	Sm TGR inh	Pf growth 96h	HCMV inh	SARS PLpro yeast	HCV inhibitor
Cc1cccc(N2CCN(C(=O)c3c(C)nn(Cc4ccccc4Cl)c3C)CC2)c1C	nt	-6.1%	7.38µM*	?	-25.4%	31.6µM*
Cc1ccc(S(=O)(=O)N2C[C@H]3C(=O)C[C@@H](c4ccccc4C)N(S(=O)(=O)c4ccc(C)cc4)[C@H]3C[C@H]2c2ccccc2)cc1	nt	nt	nt	-36.1	nt	nt
Cc1cccn2c(CNCCc3ccccn3)c(C(=O)N3CCOCC3)nc12	?	?	13.1µM*	26.8	6.9%	12.7%
CCOC(=O)c1c(NC(=O)CSc2nnc(Cc3ccccc3)o2)sc(C(C)=O)c1C	-21.2%	12.5%	nt	13.7	3.2%	?
COc1ccc(S(=O)(=O)NCC2CCCN(Cc3ccc(C)o3)C2)cc1 (stereo unspecified)	36.7%	35.5µM*	15.8%	-17.3	0.8%	1.6%
CCN(Cc1ccccc1)S(=O)(=O)c1ccc(C(=O)Nc2nnc(C)o2)cc1	9.28µM*	-4.3%	?	-3.7	13.1%	?
Cc1ccnc(NC(=O)c2ccc(S(=O)(=O)N3CCC(C)CC3)cc2)c1	14.1%	2.4%	19.3%	4.7	-5.8%	-7.8%
N#Cc1ccccc1NCc1ccccc1	21.7%	-2.0%	?	-19.3	3.3%	16.2%
Cc1cc(C)c(Cn2c3ccccc3c3cnn(CC(=O)NCCCc4ccccc4)c(=O)c32)c(C)c1	nt	2.7%	nt	19.3	nt	nt
CSc1ncc(Cl)c(C(=O)Nc2nc3ccc(F)cc3s2)n1	nt	8.8%	nt	27.1	nt	nt
Cc1cc2nc(/N=C(\N)NC(=O)C(C)C)nc(C)c2cc1C	2.62µM*	3.5%	2.62µM*	-28.4	-1.0%	11.2µM*
COc1ccc(S(=O)(=O)NC2CCc3ccccc32)cc1OC (stereo unspecified)	-3.1%	-2.4%	8.7%	?	0.0%	12.0%
COc1cc(C(=O)Nc2ccc(S(=O)(=O)Nc3nccc(C)n3)cc2)c([N+](=O)[O-])cc1OC	3.0%	4.3%	?	?	1.4%	5.1%
CC1CCC/C=C/C2CC(O)CC2C(O)/C=C/C(=O)O1 (stereo unspecified)	nt	-6.0%	?	-99.7*	-16.4%	0.708µM*
Cc1ccc(CN(CC2CCCO2)C(=O)CN2C(=O)C(C(C)C)Oc3ccccc32)o1 (stereo unspecified)	?	35.5µM*	-22.0%	-6.8	1.3%	8.7%
CCN(Cc1ccccc1)c1ccc(N=Nc2nn(C)c(C)c2[N+](=O)[O-])cc1	1.65µM*	-5.1%	?	?	10.8%	?
O=P(O)(CCc1ccccn1)CN1CCOCC1	nt	1.1%	5.22µM*	5.1	1.2%	11.6%
CCN(C(=O)Cn1nc2c3cc(F)ccc3n(Cc3cccc(C)c3)cc-2c1=O)c1cccc(C)c1	nt	-4.6%	nt	-2.5	nt	nt
COc1cc(-c2nc(CCNC(=O)c3ccco3)cs2)cc(OC)c1OC	?	-16.1%	10.4µM*	2.0	-3.2%	-17.6%
O=C(Nc1ccc2ccccc2c1)C(=O)c1ccccc1F	nt	nt	nt	-18.8	nt	nt
Cn1cc([N+](=O)[O-])c(C(=O)Nc2ccc3nc(-c4ccccc4)[nH]c3c2)n1	?	-4.5%	28.5%	-83.2*	-9.1%	?
Cc1nn(C)cc1NC(=O)c1cc2nc(-c3ccco3)cc(C(F)(F)F)n2n1	13.0%	6.4%	16.8%	-6.8	0.7%	?
COc1cc(NC(=O)CCNS(=O)(=O)c2ccc3c(c2)CCN3C(=O)C2CC2)cc(OC)c1	nt	5.8%	nt	1.0	nt	nt
CC(=O)Nc1ccc(S(=O)(=O)Oc2ccc(C(=S)N3CCC(O)CC3)cc2)cc1	11.1%	-1.7%	-18.7%	-72.4*	-14.6%	?
Cc1cc(/C([O-])=C(/C(=S)Nc2ccccc2)[n+]2ccccc2)c(C)n1-c1ccccc1	nt	-21.6%	?	-23.6	-5.6%	-20.1%
CCOP(=O)(OCC)c1nc(Cc2ccccc2)oc1NCc1ccccc1	9.28µM*	-35.6%	10.4µM*	2.2	-0.6%	-9.7%
O=C(Nc1ccc(N2CCOCC2)cc1)c1ccc(COc2ccccc2)cc1	-6.9%	-16.6%	?	-73.5*	4.2%	?
